# Test results published in PubChem BioAssay AID778 (Sanford-Burnham Center for Chemical Genomics, 2007).
# The campaign covered roughly 96,000 compounds. About 20,000 (21%) were called active.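 How the source made its calls: active means CYP2C19 inhibition above a set limit at 5 µM in the primary screen (cut at about 50% in these data); inactive means the rest.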 A selection follows. Residues, ends and D or L forms follow the SMILES beside them. *: point of attachment. Bz = O=C(c1ccccc1)*
# Target: Cytochrome P450 2C19 (Homo sapiens) (UniProt P33261)
# Sequence (P33261 whole entry, looked up): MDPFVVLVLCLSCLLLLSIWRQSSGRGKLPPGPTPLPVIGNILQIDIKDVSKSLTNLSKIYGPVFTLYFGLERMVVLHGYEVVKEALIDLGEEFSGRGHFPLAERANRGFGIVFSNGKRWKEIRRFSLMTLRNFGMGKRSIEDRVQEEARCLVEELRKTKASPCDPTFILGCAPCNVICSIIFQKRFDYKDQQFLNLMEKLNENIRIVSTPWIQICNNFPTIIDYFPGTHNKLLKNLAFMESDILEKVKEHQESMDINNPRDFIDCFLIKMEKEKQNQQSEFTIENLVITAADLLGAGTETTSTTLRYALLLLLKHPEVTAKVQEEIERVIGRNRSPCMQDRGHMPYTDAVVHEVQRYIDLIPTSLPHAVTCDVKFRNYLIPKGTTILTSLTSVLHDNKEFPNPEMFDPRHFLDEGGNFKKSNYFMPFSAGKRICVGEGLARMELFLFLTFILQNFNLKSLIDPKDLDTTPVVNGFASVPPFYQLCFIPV
# Assay: blockers of cytochrome P450 2C19 activity – biochemical, luminescence, ADME assay, primary screen (AID 778);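 further: plate controls were negative control wells for no effect and 2.5 mM tranylcypromine positive control for full effect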
# Conditions: CYP2C19 Supersomes, luciferin-H EGE luminescence, 30 min; at 5 µM; stronger effect = higher value
row,Structure (SMILES),inhibition
1,CCC(=O)NC(NCC1CCCO1)C(Cl)(Cl)Cl (configuration not stated),8.6% (inactive)
2,CCn1c(SCC(=O)Nc2cccc(F)c2)nnc1-c1cc2cc(Br)ccc2o1,7.3% (inactive)
3,Cc1nc(Nc2ccc3c(c2)OCCO3)c2nnn(Cc3ccccc3Cl)c2n1,83.2% (active)
4,CC(C)C(c1nnnn1CCc1ccccc1)N1CCN(C(=O)c2ccco2)CC1 (configuration not stated),15.7% (inactive)
5,Cc1ccc(-n2ncc3c(N4CCN(c5ccc(F)cc5)CC4)ncnc32)c(C)c1,-22.2% (inactive)
6,Cc1cnc(NC(=O)CSc2nnc(-c3ccc(Cl)cc3Cl)n2N)s1,23.2% (inactive)
7,CCN1CC=C2C(C#N)=C(N)C(C#N)(C#N)[C@H](c3ccoc3)[C@H]2C1,7.1% (inactive)
8,c1cnn(-c2cc(N3CCOCC3)ncn2)c1,5.4% (inactive)
9,COc1ccc(CC(=O)Nc2ccc3c(c2)CCC3)cc1S(=O)(=O)N1CCOCC1,54.5% (active)
10,CCC1CCCCN1CCCNC(=O)C1CCC(Cn2c(=O)[nH]c3ccccc3c2=O)CC1 (configuration not stated),6% (inactive)
11,O=C(Nc1cccc2ccccc12)c1onc2c1CCCC2,7.1% (inactive)
12,CCn1c(Cc2cccs2)nnc1SCC(=O)c1ccc(C)cc1,94.1% (active)
13,COc1ccc(NC(=O)C(CC(C)C)NS(=O)(=O)c2ccc3c(c2)CCN3C(C)=O)cc1OC (configuration not stated),31.2% (inactive)
14,CSCC[C@H](NC(=O)NCc1cccs1)C(=O)O,-4.9% (inactive)
15,O=C(CSc1nnc2ccccn12)c1ccccc1,13.9% (inactive)
16,O=C(CS(=O)(=O)Cc1ccccc1)NCC1CCCO1 (configuration not stated),-6.7% (inactive)
17,Cc1cc(NC(=O)CSc2nnc(-c3ccc(Cl)s3)o2)no1,32.4% (inactive)
18,CCCc1nc(N2CCN(C)CC2)c2sc(=S)n(-c3ccccc3)c2n1,4.4% (inactive)
19,Cc1nnc(SCC(=O)NCCOc2ccc(Cl)cc2)n1-c1ccccc1,95.6% (active)
20,O=C(NC(Cc1ccccc1)C(=O)N1CCCC1C(=O)O)c1ccccc1 (stereo not drawn) (Bz-Phe-Pro-OH; configuration not given here),-4.1% (inactive)
21,N#Cc1nc(-c2ccc(OCc3ccccc3)cc2)oc1NCCCN1CCOCC1,7.4% (inactive)

row,Structure (SMILES),inhibition
1,CC(=O)Nc1ccc(S(=O)(=O)N2CCSCC2)cc1,11.2% (inactive)
2,COc1ccc2oc(=O)c(C(=O)N3CCCc4ccccc43)cc2c1,10.2% (inactive)
3,Cc1cc(C(=O)OCC(=O)Nc2ccc(F)c(F)c2)c(C)o1,95% (active)
4,OCCN1CCOCCOCCN(CCO)CCN(CCO)CC1,16.6% (inactive)
5,OC(COCCC12CC3CC(CC(C3)C1)C2)CN1CCCCC1 (configuration not stated),35.1% (inactive)
6,COc1cccc2cc(C(=O)N(C)C)c(=O)oc12,-22.6% (inactive)
7,COC(=O)C1=C(C)NC2=C(C(=O)c3ccccc32)C1c1ccc(-c2ccc(C(=O)O)cc2)o1 (configuration not stated),44.5% (inactive)
8,NC(=O)C1CC=CCC1C(=O)OCC(Cl)=C(Cl)Cl (configuration not stated),22% (inactive)
9,COc1ccc(OC)c(C(=O)CSc2nnc(-c3cccs3)o2)c1,54.9% (active)
10,COc1ccc(N2CCN(CCNC(=O)c3nnc(Cc4c(F)cccc4Cl)o3)CC2)cc1,77.3% (active)
11,CN(C)c1nc2n(c(=O)n1)CCO2,-6% (inactive)
12,Cn1c(SCC(=O)OC2CCCCC2)nnc1-c1ccc(S(=O)(=O)N2CCCC2)cc1,5.7% (inactive)
13,COc1ccc2c(c1)OC(O)(C(F)(F)C(F)F)CC2=O (configuration not stated),47.3% (inactive)
14,CCn1c(C)nc2cc(C(=O)NNS(=O)(=O)c3ccc(C)cc3C)ccc21,1.5% (inactive)
15,CCOC(=O)c1ccc(COC(=O)c2cc(=O)[nH]c3ccccc23)o1,69.5% (active)
16,COc1cc(C2C3C(=O)N(c4ccccc4)C(=O)C3ON2c2ccccc2)ccc1O (configuration not stated),58.5% (active)
17,CCOC(=O)c1cnc2sccn2c1=O,-11.8% (inactive)
18,Cc1cccc(N2C(=O)c3cccnc3C2=O)c1,10.5% (inactive)
19,Cc1cccc(-n2ncc(C#N)c2-n2cccc2)c1,21.9% (inactive)
20,C=CCOc1cccc(CNn2cn[nH]c2=S)c1,33.9% (inactive)
21,CCN(CC)C(=O)C1CCC(C)(C(=O)O)C1(C)C (configuration not stated),-4.4% (inactive)

row,Structure (SMILES),inhibition
1,O=C(Nc1nccs1)c1cc(S(=O)(=O)N2CCOCC2)c(Cl)cc1Cl,12.5% (inactive)
2,O=C(CSc1nnc(-c2ccco2)n1CC1CCCO1)c1ccccc1 (configuration not stated),70.4% (active)
3,CC(C)C(=O)Nc1nnc(Sc2ccc(N(C)C)cc2)s1,47.8% (inactive)
4,CSc1nc2nc3c(c(=O)n2[nH]1)CCC3,4.1% (inactive)
5,Cc1ccc(S(=O)(=O)c2c(N)n(C)c3nc4ccccc4nc23)cc1,47.7% (inactive)
6,CCOc1ccc(C(=O)N(Cc2ccc(N(C)C)cc2)C2CCS(=O)(=O)C2)cc1 (configuration not stated),58.6% (active)
7,O=C(Nc1ccc2nc3n(c(=O)c2c1)CCCCC3)c1ccccc1Cl,13.1% (inactive)
8,Cc1ccc(N2C(=O)C(Cc3ccccc3)NC2=S)cc1 (configuration not stated),39.4% (inactive)
9,CCOC(=O)C1CN(S(=O)(=O)c2ccc(F)cc2)C1,43.8% (inactive)
10,Cc1ccc(NC(=S)Nc2ncccc2C)c(C)c1,86.3% (active)
11,Cc1cc(C(=O)NCCCc2ccccc2)no1,10.8% (inactive)
12,O=C1CCN(C(=O)Nc2ccccc2)N1,-3.2% (inactive)
13,O=C(CC(O)(C(F)(F)F)C(F)(F)F)Nc1ccc(Cl)c(Cl)c1,77% (active)
14,CCCOC(=O)c1[nH]c2c(c1C)C(=O)CC(c1cc(OC)c(OC)c(OC)c1)C2 (configuration not stated),38.4% (inactive)
15,O=C1c2ccncc2C(=O)N1C1CCCCC1,-1.7% (inactive)
16,COc1ccc(S(=O)(=O)N(CCCN2CCCC2=O)Cc2cc3c(C)ccc(C)c3[nH]c2=O)cc1,38.4% (inactive)
17,O=S(=O)(c1ccc(Sc2nnc3ccccn23)nc1)N1CCOCC1,13.2% (inactive)
18,O=S1(=O)CCN2C(=N1)SC1=C2CCN(Cc2ccccc2)C1,48.1% (inactive)
19,CC(C)NS(=O)(=O)c1ccc(OCC(=O)Nc2ccc3c(c2)OCCO3)cc1,28.9% (inactive)
20,O=C(Cn1c(=O)sc2ccccc21)Nc1ccc2c(c1)OCCO2,7.6% (inactive)
